# Measurements reported in PubChem BioAssay (NCI).
# Several values for one entry are separate records, joined by “and”; a condition that tells them apart may be missing. Equal entries are not always repeated. Compounds without any hit were thinned out: in the full panel of roughly 83,000, 20% have a hit.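 Note: values are percent growth. 100 is the growth of untreated cells, values between 100 and 0 indicate rising inhibition; between -100 and 0 indicates cell death.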 A number with no mark means an inactive call. Activity calls are given as the source filed them. How the source made its calls: active means growth percent below 10; inactive means the rest.
# What was measured:
# Experiment in all cases: NCI-60 one-dose screen, 48 h (100 = growth as untreated, 0 = no growth, -100 = all killed)
# Details in all cases: 10 µM
# NCI-H322M lung = tested on: NCI-H322M lung
# HOP-62 NSCLC = tested on: HOP-62 NSCLC
# NCI-H460 lung = tested on: NCI-H460 lung
# HOP-92 NSCLC = tested on: HOP-92 NSCLC
# A549/ATCC NSCLC = tested on: A549/ATCC NSCLC
# COLO 205 colon = tested on: COLO 205 colon
# DU-145 prostate = tested on: DU-145 prostate
# K-562 leukemia = tested on: K-562 leukemia
# MALME-3M melanoma = tested on: MALME-3M melanoma
# MDA-MB-231 breast = tested on: MDA-MB-231 breast
# RXF 393 renal = tested on: RXF 393 renal
# SF-268 CNS = tested on: SF-268 CNS
# SF-295 CNS = tested on: SF-295 CNS
# SF-539 CNS = tested on: SF-539 CNS
# UACC-257 melanoma = tested on: UACC-257 melanoma
# NCI-H23 lung = tested on: NCI-H23 lung
# NCI-H522 lung = tested on: NCI-H522 lung
# 786-0 renal = tested on: 786-0 renal
# M14 melanoma = tested on: M14 melanoma
Structure (SMILES),growth (NCI-H322M lung),growth (HOP-62 NSCLC),growth (NCI-H460 lung),growth (HOP-92 NSCLC),growth (A549/ATCC NSCLC),growth (COLO 205 colon),growth (DU-145 prostate),growth (K-562 leukemia),growth (MALME-3M melanoma),growth (MDA-MB-231 breast),growth (RXF 393 renal),growth (SF-268 CNS),growth (SF-295 CNS),growth (SF-539 CNS),growth (UACC-257 melanoma),growth (NCI-H23 lung),growth (NCI-H522 lung),growth (786-0 renal),growth (M14 melanoma)
Oc1c(I)cc(I)cc1I,110%,103%,105%,106%,106%,116%,114%,98.6%,121%,93.7%,108%,104%,110%,102%,107%,,,,
[Cl][Hg][c]1ccc(Cl)s1,91.3%,87.8%,83.7%,-70% (active),97.2%,,62.5%,-0.908% (active),-69.8% (active),-47.2% (active),-90% (active),25.2%,100%,-3.52% (active),16.4%,51.1%,-98.1% (active),-54.5% (active),-54.5% (active)
COc1ccc(/C=C\[N+](=O)[O-])cc1OC,129% and 90.2%,107% and 88%,45.6% and 63.3%,92.8% and 82.3%,67.9% and 68.7%,,60.5% and 59.3%,69.7% and 27.5%,155% and 105%,91.4% and 68.9%,4.99% (active) and -51.1% (active),73.8% and 70.3%,60.6% and 85.3%,88.1% and 59.3%,33.8% and 73%,83.9% and 65.5%,80.6% and 75.6%,96.4% and 47.9%,75.6% and 42.5%
CC/C(=C/c1ccc(OC)cc1OC)[N+](=O)[O-],90.3%,74%,49.5%,,65.1%,,39.1%,3.65% (active),8.59% (active),18.4%,-59.6% (active),41.5%,101%,-1.55% (active),45.8%,59%,-41.7% (active),-53% (active),54%
CC/C(=C/c1ccc(OC)cc1)[N+](=O)[O-],86%,78.1%,52.7%,,62.3%,,31.5%,5.85% (active),-36.1% (active),-18.5% (active),-79.7% (active),38%,98.1%,-19.6% (active),4.44% (active),51.8%,-47.7% (active),-83.5% (active),19.9%
COc1cc2c(cc1OC)C13CCN4CC5=CCOC6CC(=O)N2C1C6C5CC43 (stereo unspecified),118% and 144%,120% and 102%,120% and 83.2%,87.4%,99.4%,,123% and 116%,124% and 74.9%,126% and 103%,111% and 87.4%,127%,103%,105% and 134%,96.8% and 80.2%,104%,90% and 100%,105% and 99.1%,112% and 99.6%,107% and 108%
O=C(CBr)Nc1ccc(Cl)cc1,101%,,106%,91.9%,100%,,105%,12.8%,29.8%,64.4%,97.7%,88.9%,103%,105%,99.7%,81.2%,-67.2% (active),56.6%,67.2%
ClCc1ccc2ccccc2n1,100%,59.4%,110%,79.8%,102%,,102%,72.3%,97.6%,102%,95.5%,80.5%,87.3%,106%,104%,85.2%,95.4%,103%,84.7%
C[C@]12CC[C@H]3[C@@H](CCC4=CC(=O)CC[C@@H]43)[C@@H]1CC[C@@H]2OC(=O)N(CCCl)N=O,45.6%,44.8%,-37.9% (active),-11% (active),40.7%,,1.81% (active),29.5%,91.7%,76.3%,69.9%,23.7%,12.3%,-0.439% (active),84.4%,55.7%,39.7%,17.9%,49%
COC1CC2C=C(C)/C=C/C=C/C(=O)NC(c3ccccc3)C/C=C/CCC(O)CC(=O)C2=C1O (stereo unspecified),-92.8% (active),-91.6% (active),-73.3% (active),-86.6% (active),-82.7% (active),-79.1% (active),-85.6% (active),-52.2% (active),-84.5% (active),-74.8% (active),-90.6% (active),-78.3% (active),-89.3% (active),-99.4% (active),,-73.5% (active),,-94.3% (active),-95.7% (active)
C#CC1(O)CCC(C(C)(C)C)CC1 (stereo unspecified),110%,115%,112%,87.9%,94.2%,,114%,121%,115%,119%,115%,103%,97.7%,102%,97%,105%,122%,107%,108%
Cc1cc(C)c(C[N+](C)(C)C)c(C)c1C,1.22% (active),5.53% (active),5.07% (active),,5.53% (active),0.186% (active),5.6% (active),7.21% (active),,-12.6% (active),,2.43% (active),2.12% (active),-7.58% (active),16.9%,3.56% (active),-39.5% (active),4.58% (active),10.5%
O=[N+]([O-])c1cc[n+]([O-])c2ccccc12,-18.3% (active),-47.9% (active),-58.4% (active),-41.6% (active),-25.1% (active),-74.9% (active),,0.325% (active),-69% (active),-45.1% (active),-87.1% (active),3.65% (active),-17.7% (active),-35% (active),-47.1% (active),-72.1% (active),-61.6% (active),-49.2% (active),-92.9% (active)
NC(=O)c1cc([N+](=O)[O-])c(Cl)c([N+](=O)[O-])c1Cl,98.3%,35.9%,72.2%,-52.2% (active),89.6%,,,8.14% (active),-51.5% (active),1.49% (active),-89.6% (active),,95.5%,5% (active),-29.2% (active),25.6%,-82.4% (active),13.2%,-21.9% (active)
COc1cc([C@@H]2c3cc4c(c(O)c3C[C@H]3COC(=O)[C@@H]32)OCO4)cc(OC)c1OC,21.9%,,0.25% (active),-31.4% (active),24.9%,-69.5% (active),-28.2% (active),7.73% (active),40.4%,21%,14.3%,21.5%,-22.2% (active),-18% (active),57.5%,17.3%,-25% (active),-69.8% (active),-66.3% (active)
O=[N+]([O-])/C=C/c1ccc(Cl)cc1[N+](=O)[O-],96.6%,62.9%,58.4%,92.3%,85.4%,,75.2%,9.32% (active),96.3%,58.2%,-94.7% (active),59.1%,91.6%,-35.3% (active),89.3%,65.6%,42.9%,28.3%,55.3%
C=NCC#N,107% and 118%,93.2% and 93.4%,102% and 120%,97.6%,110% and 104%,,109%,91.2% and 107%,95.6% and 111%,100% and 112%,111% and 101%,103% and 102%,98.3% and 124%,88.4% and 99.3%,114% and 103%,97.8% and 97.9%,68.8% and 103%,99.4% and 103%,94.2%
[Cl][Hg][c]1ccc2ccccc2c1,-53.1% (active),-79.9% (active),-4.3% (active),,19.6%,,-22.1% (active),-13.1% (active),,-69.6% (active),-97% (active),-70.4% (active),17.3%,-13.7% (active),-86.7% (active),-67.1% (active),-95.1% (active),-92.2% (active),-99.1% (active)
CCOP(=O)(OCC)C(O)c1ccccc1Cl (stereo unspecified),93.8%,109%,102%,,105%,107%,97.7%,97.7%,86.8%,118%,,100%,112%,91.1%,106%,99.4%,95.7%,102%,103%
CC[C@@H](C)[C@@H]1NC(=O)C(NC(=O)C(CC(C)C)N(C)C(=O)C2CCCN2C(=O)C(C)O)C(C)OC(=O)C(Cc2ccc(OC)cc2)N(C)C(=O)C2CCCN2C(=O)C(CC(C)C)NC(=O)C(C)C(=O)C(C(C)C)OC(=O)C[C@H]1O (stereo partly specified),-16.5% (active),-42.9% (active),-49.7% (active),-41.9% (active),-80.2% (active),,-40.7% (active),-27% (active),-87.2% (active),-55.6% (active),-66.2% (active),-49.4% (active),-31% (active),-70.1% (active),-50.8% (active),-46.2% (active),-43.2% (active),-37.9% (active),-80.1% (active)
Cc1ccc(NC(=O)CBr)cc1,99.4%,,105%,96%,,108%,105%,70.8%,87.5%,95.1%,102%,104%,103%,111%,,91.7%,-55.6% (active),107%,97.6%
Cc1ccc(C(=O)C2C(c3ccccc3)N2C2CCCCC2)cc1 (stereo unspecified),107%,112% and 101%,98.6% and 92%,78.1%,99.9% and 105%,,105% and 111%,87.3% and 83%,98.1% and 97.9%,117% and 112%,111% and 96.8%,111% and 102%,106%,99.9% and 103%,89.9% and 98.6%,102% and 88.4%,90.5% and 75.5%,101% and 97.6%,93.8% and 92.2%
C[C@@H]1C[C@@H]([C@H](O)CC2CC(=O)NC(=O)C2)C(=O)[C@@H](C)C1,2.7% (active),3.86% (active),4.51% (active),,0.381% (active),-14.9% (active),4.37% (active),,1.97% (active),0.445% (active),,5.71% (active),2.62% (active),-5.66% (active),-4.83% (active),-3.78% (active),-15.6% (active),0.349% (active),-9.1% (active)
